Results on 9 molecules are retold here after PubChem BioAssay (Tox21).

Records with an inconclusive call do not appear. Values without a mark were called inactive. Calls of active or inactive are those of the source. Unless noted, calls come from the whole dose curve; as a rule, active = well fitted curve in the direction sought with a large enough effect in the repeat runs; inconclusive = weak or mixed curves; inactive = no such curve, though single readings can be large; an effect the other way counts as inactive or inconclusive.

Experiment [1] in a line: qHTS assay to identify small molecule antagonists of the thyroid receptor (TR) signaling pathway - cell viability counter screen (AID 743064). Note: nearly all actives have a fitted effect of over 50% in size. Note: potency is the fitted concentration of half-maximal effect. Put shortly: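 GH3.TRE-Luc cells, 4 h pre-plating; cpd + T3 1 nM final; 37 °C 23.5 h; CellTiter-Fluor 30 min; fluorescence read.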
On the technique in general: In qHTS, concentration-response curves come from the screen itself.

In experiment [2] the test system is thyroid hormone receptor (rat, GH3 cells). The experiment in a line: qHTS assay to identify small molecule agonists of the thyroid receptor (TR) signaling pathway (AID 743066; calls by dose curve).
The nature of experiment [3]: qHTS assay to identify small molecule antagonists of the estrogen receptor alpha (ER-alpha) signaling pathway - cell viability counter screen (AID 743074; calls by dose curve;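 note: HEK293 cells carrying ER-alpha-UAS-bla reporter stimulated with 17beta-estradiol; nearly all actives have a fitted effect of over 45% in size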).
The nature of experiment [4]: qHTS assay to identify small molecule antagonists of the estrogen receptor alpha (ER-alpha) signaling pathway using the BG1 cell line - cell viability counter screen (AID 743081).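 Note: compound given together with 17beta-estradiol as the ER stimulus; series mostly up to about 70 µM; nearly all actives have a fitted effect of over 45% in size.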
The nature of experiment [5]: qHTS assay to identify aromatase inhibitors - cell viability counter screen (AID 743084).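 Note: cells stimulated with testosterone during compound exposure; nearly all actives have a fitted effect of over 55% in size.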
Experiment [6] is described as follows: qHTS assay to identify small molecule that activate the aryl hydrocarbon receptor (AhR) signaling pathway - cell viability counter screen (AID 743086). Note: series mostly up to about 70 µM; nearly all actives have a fitted effect of over 45% in size. Put shortly: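 Cytotoxicity counter screen: CellTiter-Fluor signal (30 min, 37 C) in 4000 HepG2 cells/well carrying the DRE-luciferase reporter, following 24 h compound exposure at 37 C.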
A short description of experiment [7]: qHTS assay for small molecule agonists of the antioxidant response element (ARE) signaling pathway - cell viability counter screen (AID 743203; calls by dose curve; note: nearly all actives have a fitted effect of over 55% in size). Put shortly: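 ARE-bla HepG2 cells were plated, rested 5 h at 37C/5% CO2, then exposed to compounds in DMSO for 16 h. Viability was read as CellTiter-Glo luminescence after 30 min at room temperature, in the same wells as the ARE screen.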

The nature of experiment [8]: qHTS assay for small molecule activators of the heat shock response signaling pathway - cell viability counter screen (AID 743209). Note: nearly all actives have a fitted effect of over 50% in size. Put shortly:
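HSE-bla HeLa cells plated overnight, then exposed to Tox21 compounds (23 nL in DMSO) for 5 h at 37 C. After the bla reporter read, CellTiter-Glo was added in the same wells and luminescence read after 30 min at room temperature.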

Experiment [9] can be described thus: qHTS assay for small molecule activators of the heat shock response signaling pathway (AID 743210; active = well fitted activation curve with a large enough effect in the signal ratio in the repeat runs, with a control signal flat, not every such curve was filed as active; the % refers to the signal ratio;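 note: HeLa cells with beta-lactamase reporter driven by heat shock elements; series mostly up to about 63 µM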). Put shortly: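 HeLa HSE-bla cells, overnight plating; cpd in DMSO 5 h, 37 C; LiveBLAzer B/G FRET substrate 2.5 h RT; fluorescence intensity read.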
Experiment [10] in a line: qHTS assay to identify small molecule antagonists of the thyroid receptor (TR) signaling pathway (AID 743065). Note: nearly all actives have a fitted effect of over 55% in size. Note: potency is the fitted concentration of half-maximal effect. Put shortly: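 Antagonism measured as loss of luciferase signal in GH3 cells stably carrying a TRE-luciferase reporter, co-treated with compound and T3 (1 nM final) for 23.5 h at 37 C. Viability was read in the same well by CellTiter-Fluor.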
Experiment [11] addresses Estrogen receptor (Homo sapiens) (UniProt P03372). The experiment in a line: qHTS assay to identify small molecule antagonists of the estrogen receptor alpha (ER-alpha) signaling pathway (AID 743069; active = well fitted curve in the direction sought with a large enough effect in the signal ratio in the repeat runs, not every such curve was filed as active; the % refers to the signal ratio). Put shortly:
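ER-alpha-UAS-bla GripTite HEK293 line; 2% charcoal-stripped FBS overnight; plated, 4 hr 37C/5% CO2; cpd in DMSO + 17beta-estradiol, 18 hr 37C; LiveBLAzer B/G FRET substrate 2 hr RT; fluorescence intensity.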

Experiment [12] shares this target. Description: qHTS assay to identify small molecule agonists of the estrogen receptor alpha (ER-alpha) signaling pathway (AID 743075; calls by dose curve;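 note: HEK293 GripTite cells with ER-alpha and UAS-driven beta-lactamase reporter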).
Experiment [13] has the same target. Description: qHTS assay to identify small molecule agonists of the estrogen receptor alpha (ER-alpha) signaling pathway using the BG1 cell line (AID 743079). Note: nearly all actives have a fitted effect of over 20% in size.
A short description of experiment [14]: qHTS assay to identify small molecule antagonists of the estrogen receptor alpha (ER-alpha) signaling pathway using the BG1 cell line (AID 743080; calls by dose curve;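 note: BG1 cells stimulated with 17beta-estradiol alongside compound; series mostly up to about 70 µM; nearly all actives have a fitted effect of over 25% in size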). Put shortly: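 BG1-Luc-4E2 cells (endogenous full-length ER-alpha, 4xERE luciferase) hormone-starved 5 days in charcoal-stripped FBS, plated 4,000/well for 24 h, then compound plus 17beta-estradiol for 21.5 h at 37 C; ONE-Glo luminescence read.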

In a further experiment the target is Aromatase (Homo sapiens) (UniProt P11511). Description: qHTS assay to identify aromatase inhibitors (AID 743083). Note: nearly all actives have a fitted effect of over 55% in size. Note: potency is the fitted concentration of half-maximal effect.
Chain of Aromatase (Homo sapiens) (P11511 whole entry, looked up): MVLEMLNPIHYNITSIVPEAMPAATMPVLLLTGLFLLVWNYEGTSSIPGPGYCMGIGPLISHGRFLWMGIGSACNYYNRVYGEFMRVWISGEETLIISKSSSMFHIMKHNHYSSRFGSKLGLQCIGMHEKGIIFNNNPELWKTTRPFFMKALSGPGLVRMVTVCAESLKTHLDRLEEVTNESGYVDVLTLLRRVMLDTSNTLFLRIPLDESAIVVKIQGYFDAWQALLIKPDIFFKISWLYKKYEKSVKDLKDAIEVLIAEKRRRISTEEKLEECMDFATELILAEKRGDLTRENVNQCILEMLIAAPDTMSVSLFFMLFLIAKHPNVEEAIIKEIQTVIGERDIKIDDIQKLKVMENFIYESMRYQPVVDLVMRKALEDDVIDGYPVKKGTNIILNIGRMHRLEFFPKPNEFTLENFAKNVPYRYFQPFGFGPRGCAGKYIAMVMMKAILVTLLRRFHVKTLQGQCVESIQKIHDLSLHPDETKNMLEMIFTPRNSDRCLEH
The target in experiment [15] is Aryl hydrocarbon receptor (Homo sapiens) (UniProt P35869). The experiment in a line: qHTS assay to identify small molecule that activate the aryl hydrocarbon receptor (AhR) signaling pathway (AID 743085).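 Note: HG2L7.5c1 human HepG2 liver cells with stably integrated DRE-driven firefly reporter; series mostly up to about 70 µM; nearly all actives have a fitted effect of over 15% in size.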 Put shortly:
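Luminescence read-out: ONE-Glo reagent, 30 min at room temperature, in HG2L7.5c1 HepG2 reporter cells treated 24 h at 37C. Viability was measured beforehand by CellTiter-Fluor fluorescence after 30 min at 37C.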

In experiment [16] the target is Peroxisome proliferator-activated receptor gamma (Homo sapiens) (UniProt P37231). Description: qHTS assay to identify small molecule agonists of the peroxisome proliferator-activated receptor gamma (PPARg) signaling pathway (AID 743094; active = well fitted activation curve with a large enough effect in the signal ratio in the repeat runs, not every such curve was filed as active; the % refers to the signal ratio). Put shortly: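 GeneBLAzer PPARg UAS-bla HEK293H cells were plated, rested 5 h, then exposed to compounds for 17 h at 37C. Beta-lactamase activity was read by LiveBLAzer B/G FRET substrate fluorescence after 1 h at room temperature.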
Chain of Peroxisome proliferator-activated receptor gamma (Homo sapiens) (P37231 whole entry, looked up): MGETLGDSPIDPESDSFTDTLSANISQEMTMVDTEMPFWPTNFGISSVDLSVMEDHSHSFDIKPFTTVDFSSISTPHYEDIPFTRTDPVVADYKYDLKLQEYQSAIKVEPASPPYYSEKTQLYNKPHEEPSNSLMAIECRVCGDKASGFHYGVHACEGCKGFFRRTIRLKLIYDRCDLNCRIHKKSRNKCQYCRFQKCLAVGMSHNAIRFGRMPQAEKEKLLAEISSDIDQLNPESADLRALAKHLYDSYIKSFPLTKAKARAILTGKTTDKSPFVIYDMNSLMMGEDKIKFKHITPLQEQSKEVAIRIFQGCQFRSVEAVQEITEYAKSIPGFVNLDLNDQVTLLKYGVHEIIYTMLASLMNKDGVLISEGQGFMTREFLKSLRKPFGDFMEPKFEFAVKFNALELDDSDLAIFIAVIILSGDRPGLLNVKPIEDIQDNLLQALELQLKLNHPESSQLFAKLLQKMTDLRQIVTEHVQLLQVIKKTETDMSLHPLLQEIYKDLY

Experiment [17] shares this target. Description: qHTS assay to identify small molecule antagonists of the peroxisome proliferator-activated receptor gamma (PPARg) signaling pathway (AID 743191; calls by dose curve; note: series mostly up to about 63 µM; nearly all actives have a fitted effect of over 30% in size). Put shortly:
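Beta-lactamase reporter under UAS control in HEK293H PPARg-bla cells; compound treatment 17 h at 37C. Read-out: fluorescence intensity after 1 h room-temperature incubation with LiveBLAzer B/G FRET substrate.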

Experiment [18] is described as follows: qHTS assay to identify small molecule antagonists of the peroxisome proliferator-activated receptor gamma (PPARg) signaling pathway - cell viability counter screen (AID 743194). Note: nearly all actives have a fitted effect of over 55% in size. Put shortly:
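Viability was measured as CellTiter-Glo luminescence in GeneBLAzer PPARg UAS-bla HEK293H cells. These cells had been exposed 17 h at 37 C to compounds together with rosiglitazone at 50 nM final, with the beta-lactamase readout taken in the same wells.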

A short description of experiment [19]: qHTS assay for small molecule agonists of the antioxidant response element (ARE) signaling pathway (AID 743202; active = well fitted activation curve with a large enough effect in the signal ratio in the repeat runs, not every such curve was filed as active; the % refers to the signal ratio). Put shortly: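 Quantitative high-throughput format in HepG2 cells bearing an integrated ARE-beta-lactamase reporter. Compound exposure lasted 16 h at 37 C, and fluorescence was read 2 h after adding LiveBLAzer B/G substrate at room temperature.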

Chain of Estrogen receptor (Homo sapiens) (P03372 whole entry, looked up): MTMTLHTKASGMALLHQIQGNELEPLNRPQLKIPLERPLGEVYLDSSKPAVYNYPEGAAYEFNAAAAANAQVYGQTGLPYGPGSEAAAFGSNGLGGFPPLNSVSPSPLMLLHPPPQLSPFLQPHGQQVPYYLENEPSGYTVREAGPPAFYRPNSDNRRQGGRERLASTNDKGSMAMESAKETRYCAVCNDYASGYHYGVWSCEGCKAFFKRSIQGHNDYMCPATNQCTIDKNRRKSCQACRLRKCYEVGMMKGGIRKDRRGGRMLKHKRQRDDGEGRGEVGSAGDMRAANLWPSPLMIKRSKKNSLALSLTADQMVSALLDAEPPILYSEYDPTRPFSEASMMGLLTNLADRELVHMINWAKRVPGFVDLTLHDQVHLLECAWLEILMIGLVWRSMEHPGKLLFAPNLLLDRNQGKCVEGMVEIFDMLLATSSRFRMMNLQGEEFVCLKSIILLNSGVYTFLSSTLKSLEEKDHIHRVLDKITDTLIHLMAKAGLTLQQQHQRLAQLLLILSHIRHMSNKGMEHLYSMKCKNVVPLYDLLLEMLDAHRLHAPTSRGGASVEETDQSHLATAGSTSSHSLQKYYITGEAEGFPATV
Chain of Aryl hydrocarbon receptor (Homo sapiens) (P35869 whole entry, looked up): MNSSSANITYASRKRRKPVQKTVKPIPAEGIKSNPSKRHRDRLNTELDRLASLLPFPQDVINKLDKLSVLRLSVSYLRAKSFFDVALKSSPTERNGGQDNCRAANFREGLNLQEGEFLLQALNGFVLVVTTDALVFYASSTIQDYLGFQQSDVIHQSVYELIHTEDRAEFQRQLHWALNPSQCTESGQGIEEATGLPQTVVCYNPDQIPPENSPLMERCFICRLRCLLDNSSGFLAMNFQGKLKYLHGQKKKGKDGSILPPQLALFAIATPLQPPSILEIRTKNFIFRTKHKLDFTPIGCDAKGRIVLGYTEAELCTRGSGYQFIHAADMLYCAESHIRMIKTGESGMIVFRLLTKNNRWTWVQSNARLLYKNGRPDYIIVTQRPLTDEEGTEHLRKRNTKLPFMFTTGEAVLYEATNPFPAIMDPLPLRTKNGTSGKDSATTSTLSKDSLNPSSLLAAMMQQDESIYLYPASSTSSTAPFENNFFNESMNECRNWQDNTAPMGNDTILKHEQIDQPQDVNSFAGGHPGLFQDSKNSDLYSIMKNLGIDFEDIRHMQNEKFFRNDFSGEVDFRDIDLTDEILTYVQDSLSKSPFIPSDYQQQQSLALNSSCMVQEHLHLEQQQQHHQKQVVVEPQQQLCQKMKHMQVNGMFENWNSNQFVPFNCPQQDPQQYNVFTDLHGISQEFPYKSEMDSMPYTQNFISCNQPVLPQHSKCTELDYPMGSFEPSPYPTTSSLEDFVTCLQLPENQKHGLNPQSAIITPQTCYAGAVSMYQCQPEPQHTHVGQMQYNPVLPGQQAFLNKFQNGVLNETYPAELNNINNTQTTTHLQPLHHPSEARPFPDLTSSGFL

With `CCCOC(=O)c1c(Cl)c(Cl)c(Cl)c(Cl)c1C(=O)OCCC`, the Potency result in experiment [1], in experiment [2], in experiment [3], in experiment [4], in experiment [5] and in [6] was “inactive” each time. The Potency result in experiment [7], in [8] and in experiment [9] was “inactive” throughout.

On to `O=C(O)CO`, for which the Potency entry in experiment [10], in experiment [2], in experiment [11], in experiment [3], in experiment [12] and in [13] was “inactive” throughout. The Potency result (in [14]; in experiment [4]; with Aromatase (Homo sapiens); in experiment [5]; in [15]; in experiment [6]) was “inactive” in each case. The Potency result in experiment [17], in [18], in [7], in experiment [8] and in [9] was “inactive” each time. In addition, in experiment [16], the call was inactive.

With `CNS(=O)(=O)c1cc(C(=O)N2CCC(CCN3C4CCC3CC(n3c(C)nc5ccccc53)C4)(c3cccc(F)c3)CC2)c(Cl)cc1F` (stereo not drawn), the Potency in [1] is 54.5 µM (active); in [10] it was 48.6 µM (active); with Aromatase (Homo sapiens), 68.6 µM (active). Moreover, the Potency entry in experiment [3], in experiment [4], in [15] and in experiment [8] was “inactive” throughout.

For `CCCCC(CC)COS(=O)(=O)O` (stereo not drawn), the Potency entry in experiment [10], in experiment [2], in [11], in [3], in experiment [12] and in experiment [13] was “inactive” in each case. Also, the Potency result (in [14]; in experiment [4]; in the experiment with Aromatase (Homo sapiens); in experiment [5]; in [15]; in experiment [6]) was “inactive” throughout. In addition, the Potency entry in experiment [18], in experiment [7] and in experiment [8] was “inactive” each time.

As to `CC(CO)(CO)C(=O)O`, the Potency entry in [1], in experiment [11], in experiment [3], in experiment [12], in [13] and in experiment [14] was “inactive” each time. In addition, the Potency result (in experiment [4]; in the experiment with Aromatase (Homo sapiens); in [5]; in [15]; in [6]; in experiment [18]) was “inactive” each time. Moreover, the Potency entry in experiment [19], in [7] and in experiment [9] was “inactive” throughout.

As for `CCO[Si](C)(CCCOCC1CO1)OCC` (stereo not drawn), the Potency result in [1], in experiment [2], in experiment [11], in [3], in experiment [12] and in experiment [13] was “inactive” throughout. Moreover, the Potency result (in experiment [14]; in [4]; in the experiment with Aromatase (Homo sapiens); in experiment [15]; in experiment [6]; in experiment [18]) was “inactive” throughout. The Potency result in experiment [7] and in experiment [8] was “inactive” throughout. In addition, in experiment [16], the call was inactive.

With `CCCCCCCCCCCCCCCCCC(=O)OCC(CC)CCCC` (stereo not drawn), the Potency entry (in experiment [1]; in [10]; in experiment [2]; in [4]; with Aromatase (Homo sapiens); in experiment [15]) was “inactive” each time. Also, the Potency entry in [6], in [17], in experiment [18], in experiment [7], in experiment [8] and in experiment [9] was “inactive” in each case. Besides, in experiment [16], the result was inactive.

As to `NC(=O)CCCCC(N)=O`, the Potency entry in experiment [10], in experiment [2], in experiment [11], in [3], in [12] and in experiment [13] was “inactive” each time. Also, the Potency result (in [14]; in [4]; with Aromatase (Homo sapiens); in [5]; in experiment [15]; in [6]) was “inactive” each time. The Potency result in experiment [17], in experiment [18], in experiment [7] and in experiment [8] was “inactive” throughout. For the same molecule, the molecule was called inactive in [16].

`Cc1cc(CCC(=O)OCCOCCOCCOC(=O)CCc2cc(C)c(O)c(C(C)(C)C)c2)cc(C(C)(C)C)c1O`: the Potency result (in experiment [1]; in [2]; in [3]; in experiment [4]; with Aromatase (Homo sapiens); in experiment [5]) was “inactive” in each case. For the same molecule, the Potency entry in experiment [15], in experiment [6], in [18], in [19], in [7] and in experiment [8] was “inactive” in each case. The Potency entry in experiment [9] was “inactive”. Besides, the outcome in experiment [16] was inactive.
